The results in this text go back to PubChem BioAssay (NCATS).

Values without a mark were called inactive. Results filed as inconclusive are left out. Activity calls are given as the source filed them. Unless noted, calls come from the whole dose curve; as a rule, active = well fitted curve in the direction sought with a large enough effect; inconclusive = small, poorly fitted or top-dose-only effect, or another doubt; inactive = no such curve, though single readings can be large; an effect the other way counts as inactive or inconclusive.

In assay [1] the target is Lysosomal acid glucosylceramidase (Homo sapiens) (UniProt P04062). Description: Glucocerebrosidase-p2 (AID 348; in the data active = potency below about 10 µM; note: potency is the fitted concentration of half-maximal effect). Conditions: purified GBA, blue fluorogenic substrate, 40 min. The method in brief:
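Normal human glucocerebrosidase (0.2 nM) with blue fluorogenic substrate (80 uM final) in citrate/phosphate pH 5.9 with 10mM sodium taurocholate, 0.01% tween-20; 40 min RT, NaOH/glycine stop; fluorescence Ex 365/Em 440; AC50 from a titration from 0.6 nM upwards.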

The nature of assay [2]: AP1 Signaling Pathway (AID 357; active = well fitted curve in either direction with a large enough effect, not every such curve was filed as active; note: % is set by controls: 0 for no effect and ±100 for the full control effect). The settings on record: ME-180 AP-1-bla reporter, EGF-induced, beta-lactamase ratio, 5 h; at 7.69 µM (top of the series) unless noted. In short, it runs like this: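 First, ME-180 AP-1-bla cells were cultured overnight at 37 °C in low-serum Opti-MEM. Next, titrated compounds with EC50 EGF were incubated 5 hours. Finally, CCF4 was added for 2.5 hours and the 460/530 nm ratio recorded.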

The target in assay [3] is Cytochrome P450 1A2 (Homo sapiens) (UniProt P05177). Description: p450-cyp1a2 (AID 410; calls by dose curve; note: potency is the fitted concentration of half-maximal effect). The settings on record: recombinant CYP1A2, luciferin-ME demethylation, luminescence; series mostly up to 57 µM. In short, it runs like this: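 20nM CYP1A2, 100uM Luciferin-ME (=Km), 100mM KPO4; cpd 10 min RT; +NADPH regen, 60 min RT; stop/detect 20 min; luminescence. Normalized to furafylline 57 uM = full inhibition.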
Cytochrome P450 1A2 (Homo sapiens), sequence (P05177 whole entry, looked up): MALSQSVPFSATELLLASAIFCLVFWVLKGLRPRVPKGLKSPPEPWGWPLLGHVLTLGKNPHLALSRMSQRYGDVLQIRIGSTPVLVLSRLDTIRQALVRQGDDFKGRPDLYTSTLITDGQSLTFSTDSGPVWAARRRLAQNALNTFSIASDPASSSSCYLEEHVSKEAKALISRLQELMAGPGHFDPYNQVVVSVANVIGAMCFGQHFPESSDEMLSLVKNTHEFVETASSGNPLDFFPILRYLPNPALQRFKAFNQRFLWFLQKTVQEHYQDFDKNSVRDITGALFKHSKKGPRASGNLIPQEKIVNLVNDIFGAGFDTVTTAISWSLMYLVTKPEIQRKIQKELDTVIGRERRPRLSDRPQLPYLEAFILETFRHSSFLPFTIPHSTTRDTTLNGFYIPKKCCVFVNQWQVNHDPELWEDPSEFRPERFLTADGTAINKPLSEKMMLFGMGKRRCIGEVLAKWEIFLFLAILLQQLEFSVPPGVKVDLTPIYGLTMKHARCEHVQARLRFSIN

Assay [4] can be described thus: NFAT Signaling Pathway (AID 444; active = well fitted curve in either direction with a large enough effect, not every such curve was filed as active;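 note: carbachol stimulus at about its EC50 of 1 µM final; % is set by controls: 0 for no effect and ±100 for the full control effect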). Conditions: Jurkat NFAT-bla M1, carbachol, beta-lactamase ratio, 5 h; at 7.69 µM (top of the series) unless noted. The method in brief:
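Read-out: CCF4 FRET ratio (460 nm/530 nm) after 1 h RT dye loading, used for %activity and AC50 from titration series. Cells: Jurkat NFAT-β-lactamase/M1 line, treated with compound plus 1 uM carbachol for 5 h, 37 °C.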

The nature of assay [5]: Stat Signaling Pathway (AID 446; active = well fitted curve in either direction with a large enough effect, not every such curve was filed as active;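 note: ME-180 cervical cancer cells given 40 pM IL-6 alongside compound; SIE-controlled beta-lactamase reporter measured as 460/530 nm FRET emission ratio; % is set by controls: 0 for no effect and ±100 for the full control effect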). The settings on record: ME-180 (cervical carcinoma) SIE beta-lactamase reporter, IL-6 stimulated, 5 h; at 7.69 µM (top of the series) unless noted. The method in brief:
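Normalization used AC90 stimulation (300 pM IL-6) and AC90 inhibition (125 nM pan-JAK inhibitor at 40 pM IL-6). The underlying signal is SIE-driven beta-lactamase in ME-180 cells after 5 h IL-6 exposure with compound.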

For assay [6], the target named is Glucocorticoid receptor (Homo sapiens) (UniProt P04150). Description: GR-GFP Redistribution (AID 450;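 active = compounds whose dose series gives a full or clear partial fitted curve of increased nuclear translocation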; note: potency is the fitted concentration of half-maximal effect). The settings on record: U2OS GR-GFP nuclear translocation, laser cytometry, 2 h.
Glucocorticoid receptor (Homo sapiens), sequence (P04150 whole entry, looked up, the tested form may be a part): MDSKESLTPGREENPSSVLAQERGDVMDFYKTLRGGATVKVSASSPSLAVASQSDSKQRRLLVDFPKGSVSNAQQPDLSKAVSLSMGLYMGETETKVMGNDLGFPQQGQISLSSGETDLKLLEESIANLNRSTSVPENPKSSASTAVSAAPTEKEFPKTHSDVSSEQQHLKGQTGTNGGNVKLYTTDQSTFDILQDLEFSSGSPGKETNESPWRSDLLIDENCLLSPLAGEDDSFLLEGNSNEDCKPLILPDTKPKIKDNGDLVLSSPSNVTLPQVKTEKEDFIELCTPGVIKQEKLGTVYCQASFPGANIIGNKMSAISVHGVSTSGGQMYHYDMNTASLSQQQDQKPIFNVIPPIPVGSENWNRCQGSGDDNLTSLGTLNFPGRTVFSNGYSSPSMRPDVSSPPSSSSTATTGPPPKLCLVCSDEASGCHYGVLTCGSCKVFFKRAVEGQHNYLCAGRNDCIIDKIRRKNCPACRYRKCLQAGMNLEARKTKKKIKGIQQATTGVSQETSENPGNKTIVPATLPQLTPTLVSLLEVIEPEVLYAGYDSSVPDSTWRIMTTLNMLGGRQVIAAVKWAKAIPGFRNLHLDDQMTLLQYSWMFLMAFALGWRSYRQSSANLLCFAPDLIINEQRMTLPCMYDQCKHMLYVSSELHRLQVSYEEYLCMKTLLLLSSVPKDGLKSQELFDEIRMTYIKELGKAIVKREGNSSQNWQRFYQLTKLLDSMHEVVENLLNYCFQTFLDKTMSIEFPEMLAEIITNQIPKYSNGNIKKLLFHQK
For assay [7] the target is unchanged. Description: GR-EFC Redistribution (AID 451; calls by dose curve; note: potency is the fitted concentration of half-maximal effect). The settings on record: CHO-K1 GR-EFC translocation, beta-gal luminescence, 2 h. In short, it runs like this: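 Translocation of GR-ED fusion to nuclear EA restores b-gal, read by luminescence after 1 h room-temperature detection. Engineered CHO-K1 biosensor cells, 1,000/well, exposed 2 h at 37 C to titrations up to 46 uM final.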

For assay [8], the target named is Mitogen-activated protein kinase 10 (Mus musculus) (UniProt Q61831). Description: JNK3 AlphaScreen Assay (AID 530; active = well fitted curve in either direction with a large enough effect, not every such curve was filed as active;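 note: kinase came from lysate of stimulated human HepG2 cells; signal reports phosphorylation of biotinylated GST-cJun 1-79 at Ser73 with 10 µM ATP; % is set by controls: 0 for no effect and ±100 for the full control effect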). The settings on record: JNK3 lysate, c-Jun phosphorylation; series mostly up to 57.1 µM. In short, it runs like this:
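Kinase buffer: 20 mM Tris-HCl pH 7.6, 10 mM MgCl2, 1 mM DTT, 0.1 mM Na3VO4, 0.01% Tween-20; ATP 10 uM. Substrate biotin-GST-cJun(1-79), enzyme from activated HepG2 lysates. Detection by Ser73 phospho-antibody AlphaScreen.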

The target in assay [9] is Cytochrome P450 3A4 (Homo sapiens) (UniProt P08684). Description: qHTS Assay for Activators of Cytochrome P450 3A4 (AID 885). Note: nearly all actives have a fitted effect of over 65% in size. The settings on record: recombinant CYP3A4, Luciferin-PPXE luminescence, 60 min; series mostly up to 57.1 µM. The method in brief: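 Human CYP3A4 dealkylates Luciferin-PPXE to luciferin, which luciferase detection converts to light. Substrate was at its KM (25uM), buffer 200mM KPO4, reaction 60 min at RT.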
Cytochrome P450 3A4 (Homo sapiens), sequence (P08684 whole entry, looked up): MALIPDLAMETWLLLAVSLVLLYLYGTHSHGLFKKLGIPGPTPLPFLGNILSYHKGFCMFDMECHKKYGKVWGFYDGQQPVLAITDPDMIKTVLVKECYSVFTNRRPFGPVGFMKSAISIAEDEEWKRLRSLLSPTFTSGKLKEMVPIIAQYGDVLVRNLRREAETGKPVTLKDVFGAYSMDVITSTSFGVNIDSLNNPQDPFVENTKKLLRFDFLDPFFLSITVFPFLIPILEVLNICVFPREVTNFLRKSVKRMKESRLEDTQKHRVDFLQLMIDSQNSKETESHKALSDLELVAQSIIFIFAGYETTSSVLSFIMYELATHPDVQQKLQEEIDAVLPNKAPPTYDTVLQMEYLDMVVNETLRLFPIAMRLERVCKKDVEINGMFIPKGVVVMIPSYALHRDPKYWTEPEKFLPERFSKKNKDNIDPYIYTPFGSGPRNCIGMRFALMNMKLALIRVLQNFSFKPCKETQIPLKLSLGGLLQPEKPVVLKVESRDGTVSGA
For orientation: Quantitative high-throughput screening tests each substance at several concentrations.

Assay [10] addresses Dual specificity protein kinase CLK4 (Homo sapiens) (UniProt Q9HAZ1). Description: qHTS Assay for Inhibitors of CDC-like Kinase 4 (Kinase-Glo Assay) (AID 1770). Note: nearly all actives have a fitted effect of over 65% in size. Note: potency is the fitted concentration of half-maximal effect. The settings on record: recombinant Clk4, Kinase-Glo ATP depletion luminescence; series mostly up to 66.7 µM. In short, it runs like this: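 Clk4 25 nM, RS peptide 100 uM, ATP 1 uM, pH 7.5 Tris, 10 mM MgCl2, 2.5 mM DTT; 4.5 h RT; ATP depletion read by Kinase-Glo luminescence.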

Assay [11] shares this target. Description: qHTS Assay for Inhibitors of CDC-like Kinase 4 (ADP-Glo Assay) (AID 1771). Note: nearly all actives have a fitted effect of over 70% in size. Note: potency is the fitted concentration of half-maximal effect. The settings on record: recombinant CLK4, ADP-Glo luminescence; series mostly up to 80 µM. In short, it runs like this: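 25 nM Clk4, 100 uM RS peptide, 1 uM ATP (final); 2 mM MgCl2, 0.5 mM EGTA, 2.5 mM DTT, 0.01% Triton X-100; 1 hr RT. ADP-Glo readout: ATP depletion 45 min, conversion/luciferase 30 min, luminescence.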

Assay [12] has the same target. Description: qHTS Assay for Inhibitors of CDC-like Kinase 4 (ADP-FP Assay) (AID 1795). Note: nearly all actives have a fitted effect of over 60% in size. Note: potency is the fitted concentration of half-maximal effect. Conditions: Transcreener ADP fluorescence polarization; series mostly up to 50 µM. The method in brief:
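Kinase activity was followed as ADP output, converted from fluorescence polarization with a calibration curve. Reactions ran one hour at low ATP (1 uM) with RS peptide substrate.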

The nature of assay [13]: Primary qHTS for small molecule stabilizers of the endoplasmic reticulum resident proteome: Secreted ER Calcium Modulated Protein (SERCaMP) assay (AID 1508630). Note: % is set by controls: 0 for no effect and ±100 for the full control effect. The settings on record: SH-SY5Y GLuc-SERCaMP (Gaussia luciferase released on ER calcium loss) secretion, thapsigargin, luminescence; series mostly up to 38.4 µM. In short, it runs like this: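 The SH-SY5Y reporter protocol was run at 3 concentrations up to 38.3 uM (primary) or 11 concentrations (follow-up): 16 h compound, 100 nM thapsigargin for 4 h, then extracellular luciferase luminescence.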

For assay [14], the target named is Cytochrome P450 3A4 (Homo sapiens) (UniProt P08684). Description: qHTS Assay for Inhibitors and Substrates of Cytochrome P450 3A4 (AID 884). Note: potency is the fitted concentration of half-maximal effect; nearly all actives have a fitted effect of over 50% in size. Conditions: recombinant CYP3A4, Luciferin-PPXE luminescence; series mostly up to 57.1 µM. In short, it runs like this: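 Luminescent readout of luciferin produced by CYP3A4 (20 nM) dealkylation of Luciferin-PPXE, 25 uM (its KM). NADPH-driven reaction ran 60 min at RT after 10 min compound preincubation; data scaled to 57 uM ketoconazole as 100% inhibition.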

The target of assay [15] is Cytochrome P450 2C19 (Homo sapiens) (UniProt P33261). Description: qHTS Assay for Inhibitors and Substrates of Cytochrome P450 2C19 (AID 899). Note: potency is the fitted concentration of half-maximal effect; nearly all actives have a fitted effect of over 60% in size. Conditions: recombinant CYP2C19, luciferin-H EGE luminescence; series mostly up to 57.1 µM. In short, it runs like this:
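Luminescence readout of luciferin formed from 10uM Luciferin-H EGE (KM level) by 5 nM CYP2C19 in 50mM KPO4. 60 min NADPH-driven reaction at 37C after 10 min compound preincubation; data scaled to 57uM ketoconazole inhibition.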

For assay [16], the target named is 3',5'-cyclic-AMP phosphodiesterase 4B (Homo sapiens) (UniProt Q07343). Description: qHTS Assay for Inhibitors of PDE-IV (AID 607; active = well fitted activation curve with a large enough effect in the main read-out, with a control signal flat, not every such curve was filed as active; note: % of control where 0% means no effect). Conditions: HEK293 ACTOne CNG channel cells, membrane potential fluorescence; series mostly up to 22.9 µM. The method in brief: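 HEK293 ACTOne cells with CNG channel (1000/well), endogenous PDE4; membrane potential dye, compounds up to 22.9 uM final. Fluorescence Ex 535/Em 590; RO 20-1724 (100 uM final) as reference.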
3',5'-cyclic-AMP phosphodiesterase 4B (Homo sapiens), sequence (Q07343 whole entry, looked up): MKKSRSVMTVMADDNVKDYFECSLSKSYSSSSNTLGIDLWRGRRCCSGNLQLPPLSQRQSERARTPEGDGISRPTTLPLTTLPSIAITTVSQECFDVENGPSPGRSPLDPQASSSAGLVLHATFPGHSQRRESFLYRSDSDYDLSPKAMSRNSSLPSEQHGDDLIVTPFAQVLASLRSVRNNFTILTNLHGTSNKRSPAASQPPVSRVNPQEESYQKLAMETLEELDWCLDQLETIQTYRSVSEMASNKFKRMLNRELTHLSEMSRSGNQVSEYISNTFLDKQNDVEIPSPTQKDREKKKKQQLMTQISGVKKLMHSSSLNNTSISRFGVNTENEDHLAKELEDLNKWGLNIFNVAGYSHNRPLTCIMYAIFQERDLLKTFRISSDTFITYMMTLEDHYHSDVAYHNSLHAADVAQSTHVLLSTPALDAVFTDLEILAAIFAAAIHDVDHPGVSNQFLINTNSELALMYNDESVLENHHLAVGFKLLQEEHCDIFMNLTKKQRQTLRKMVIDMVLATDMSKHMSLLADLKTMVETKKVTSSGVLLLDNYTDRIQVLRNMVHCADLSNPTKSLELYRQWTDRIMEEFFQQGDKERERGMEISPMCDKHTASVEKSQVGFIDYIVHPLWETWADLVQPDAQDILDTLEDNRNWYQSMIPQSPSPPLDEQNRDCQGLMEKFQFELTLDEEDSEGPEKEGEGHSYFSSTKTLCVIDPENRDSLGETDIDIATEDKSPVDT

The target in assay [17] is Ubiquitin carboxyl-terminal hydrolase 1 (Homo sapiens) (UniProt O94782). Description: Inhibitors of USP1/UAF1: Pilot qHTS (AID 504865).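 Note: rhodamine fluorescence freed from ubiquitin-rhodamine substrate followed over time; top concentration of the series differs between compounds; % is set by controls: 0 for no effect and ±100 for the full control effect; nearly all actives have a fitted effect of over 35% in size.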 The settings on record: purified USP1/UAF1, Ub-rhodamine cleavage fluorescence; series mostly up to 54.9 µM. The method in brief:
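Enzyme-free wells gave the negative control, while test wells held 1nM USP1/UAF1 preincubated with compound for 15 min at room temperature. Ub-Rho at 150nM final started the reaction, and fluorescence at 480/540 nm was recorded kinetically.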

Dual specificity protein kinase CLK4 (Homo sapiens), sequence (Q9HAZ1 whole entry, looked up): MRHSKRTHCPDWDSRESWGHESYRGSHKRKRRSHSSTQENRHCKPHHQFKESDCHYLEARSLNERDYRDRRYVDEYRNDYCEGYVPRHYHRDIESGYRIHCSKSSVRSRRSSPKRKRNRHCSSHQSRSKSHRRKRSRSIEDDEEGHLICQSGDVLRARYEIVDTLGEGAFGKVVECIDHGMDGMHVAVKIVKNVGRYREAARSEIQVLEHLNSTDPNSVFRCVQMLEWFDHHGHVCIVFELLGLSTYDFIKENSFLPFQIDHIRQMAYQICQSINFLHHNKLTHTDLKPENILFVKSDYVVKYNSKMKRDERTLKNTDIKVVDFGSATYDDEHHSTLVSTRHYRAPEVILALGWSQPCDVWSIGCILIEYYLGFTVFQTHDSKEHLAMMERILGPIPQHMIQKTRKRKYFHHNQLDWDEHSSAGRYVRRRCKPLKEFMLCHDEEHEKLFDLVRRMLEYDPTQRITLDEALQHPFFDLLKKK
Lysosomal acid glucosylceramidase (Homo sapiens), sequence (P04062 whole entry, looked up): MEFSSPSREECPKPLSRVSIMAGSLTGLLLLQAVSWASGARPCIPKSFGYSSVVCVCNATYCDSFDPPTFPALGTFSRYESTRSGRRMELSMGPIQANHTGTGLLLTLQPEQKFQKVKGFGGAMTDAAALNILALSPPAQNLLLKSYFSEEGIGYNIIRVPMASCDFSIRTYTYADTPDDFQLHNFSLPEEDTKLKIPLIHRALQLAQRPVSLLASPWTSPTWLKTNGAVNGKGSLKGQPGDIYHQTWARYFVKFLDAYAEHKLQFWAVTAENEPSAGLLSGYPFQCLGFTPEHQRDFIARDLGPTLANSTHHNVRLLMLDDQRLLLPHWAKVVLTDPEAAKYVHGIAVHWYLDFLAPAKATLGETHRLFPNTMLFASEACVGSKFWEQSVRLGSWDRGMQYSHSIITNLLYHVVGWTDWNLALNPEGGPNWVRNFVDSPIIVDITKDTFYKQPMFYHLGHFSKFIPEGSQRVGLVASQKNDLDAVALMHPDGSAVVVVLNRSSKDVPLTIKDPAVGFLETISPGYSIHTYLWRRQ
Ubiquitin carboxyl-terminal hydrolase 1 (Homo sapiens), sequence (O94782 whole entry, looked up): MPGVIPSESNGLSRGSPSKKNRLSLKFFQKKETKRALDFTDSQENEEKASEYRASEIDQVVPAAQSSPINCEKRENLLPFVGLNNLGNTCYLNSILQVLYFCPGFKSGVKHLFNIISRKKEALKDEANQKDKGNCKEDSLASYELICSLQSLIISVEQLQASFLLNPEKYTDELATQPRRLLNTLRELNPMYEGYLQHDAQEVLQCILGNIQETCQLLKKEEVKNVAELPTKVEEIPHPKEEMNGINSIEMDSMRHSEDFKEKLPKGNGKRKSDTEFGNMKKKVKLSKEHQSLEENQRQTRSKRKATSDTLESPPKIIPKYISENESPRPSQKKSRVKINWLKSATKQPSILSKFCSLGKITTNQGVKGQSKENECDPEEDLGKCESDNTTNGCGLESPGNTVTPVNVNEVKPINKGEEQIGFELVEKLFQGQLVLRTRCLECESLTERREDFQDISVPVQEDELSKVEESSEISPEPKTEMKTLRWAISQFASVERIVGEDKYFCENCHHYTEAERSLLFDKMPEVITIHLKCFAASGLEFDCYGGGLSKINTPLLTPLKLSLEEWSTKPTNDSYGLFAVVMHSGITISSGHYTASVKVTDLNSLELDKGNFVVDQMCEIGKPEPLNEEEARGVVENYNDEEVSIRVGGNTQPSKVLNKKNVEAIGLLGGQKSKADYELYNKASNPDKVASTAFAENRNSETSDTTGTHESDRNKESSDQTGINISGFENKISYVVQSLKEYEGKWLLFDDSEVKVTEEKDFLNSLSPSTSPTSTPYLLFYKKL
Cytochrome P450 2C19 (Homo sapiens), sequence (P33261 whole entry, looked up): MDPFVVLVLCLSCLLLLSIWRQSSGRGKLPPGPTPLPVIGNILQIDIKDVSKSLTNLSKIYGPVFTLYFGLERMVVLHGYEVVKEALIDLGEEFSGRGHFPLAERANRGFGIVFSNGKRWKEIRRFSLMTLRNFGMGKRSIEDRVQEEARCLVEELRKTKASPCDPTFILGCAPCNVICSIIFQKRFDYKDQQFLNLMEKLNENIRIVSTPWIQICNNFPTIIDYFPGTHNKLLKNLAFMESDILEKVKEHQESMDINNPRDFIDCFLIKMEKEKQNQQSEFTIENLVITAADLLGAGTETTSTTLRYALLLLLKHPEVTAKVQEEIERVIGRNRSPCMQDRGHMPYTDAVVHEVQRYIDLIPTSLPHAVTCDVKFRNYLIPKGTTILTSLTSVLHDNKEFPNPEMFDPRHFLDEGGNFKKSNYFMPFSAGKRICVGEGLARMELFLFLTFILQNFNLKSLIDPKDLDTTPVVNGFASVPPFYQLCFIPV

On to `COc1ccccc1CNc1cc(-c2ccccc2C)ncn1`, for which the Potency in assay [1] is above 11.4 µM; in assay [3], 5.01 µM (active); in assay [6] it was above 46 µM; in [7], above 46 µM. In addition, the activity change, negative = inhibition was -17.3% in [2] and -18.6% in [4]. Besides, the activity, negative = inhibition in assay [5] is 14.3%. In addition, the Potency result in [8], in [9], in [10], in [11] and in [12] was “inactive” throughout. Moreover, in assay [13], the result was inactive.

Take `COc1ccc(CNc2ccnc(-c3c(C)noc3C)n2)c(OC)c1`: the Potency in assay [1] was above 11.4 µM; in assay [3], 1.26 µM (active); in [6], above 46 µM; in assay [7] it was above 46 µM; in assay [14], 2.51 µM (active); in assay [15], 1.58 µM (active). The figures for the activity change, negative = inhibition in assay [2] and in assay [4] were 11.5% and 8.32%, respectively. Further, in assay [5], the activity, negative = inhibition is 0.0565%. Also, the Potency result in [8], in assay [9], in assay [10], in [11] and in assay [12] was “inactive” each time. Further, in assay [13], the result was inactive.

`CCNc1ncc2nc(-c3cccs3)c(=O)n(Cc3cccc(OC)c3)c2n1`: the Potency in assay [1] was above 11.4 µM; in assay [3], 0.126 µM (active); in assay [6], above 9.22 µM; in [7], above 46 µM. For the same compound, the activity change, negative = inhibition in [2] was 19.3%. The Potency result in assay [8], in [16], in assay [9], in [10], in assay [11] and in [12] was “inactive” throughout. The Potency entry in assay [17] is “inactive”. Also, the result in assay [13] was inactive.

Consider `CN(C)c1ncc2nc(-c3ccc(Cl)cc3)c(=O)n(C)c2n1`, for which the Potency in assay [1] was above 11.4 µM; in assay [3], 1.58 µM (active); in assay [6] it was above 9.22 µM; in assay [7], above 46 µM. In addition, in assay [2], the activity change, negative = inhibition was 24.8%. Besides, the Potency result in [8], in assay [16], in [10], in assay [11], in assay [12] and in assay [17] was “inactive” in each case. Moreover, the result in [13] was inactive.

With `CCNc1ncc2nc(-c3ccc(F)cc3)c(=O)n(-c3ccc(OC)cc3)c2n1`, the Potency in assay [1] was above 11.4 µM; in assay [3], 6.31 µM (active); in assay [6], above 9.22 µM; in assay [7] it was above 46 µM. For the same compound, in assay [2], the activity change, negative = inhibition was -1.24%. Moreover, in assay [5], the activity, negative = inhibition is 20.4%. The Potency result in assay [8], in assay [9], in assay [10], in assay [11], in [12] and in [17] was “inactive” throughout. Moreover, the outcome in assay [13] was inactive.

As for `CC(=O)NCCNc1ncnc2ccc(-c3ccc4c(c3)OCO4)cc12`, the Potency is above 11.4 µM in assay [1]; 0.501 µM (active) in [3]; above 46 µM in assay [6]; above 46 µM in [7]; 5.01 µM (active) in [14]; 6.31 µM (active) in assay [15]. Besides, the Potency in assay [10] is 141 nM (active); in assay [11], 89.1 nM (active); in [12], 126 nM (active). Moreover, in [2], the activity change, negative = inhibition is -23.9%. Also, the activity, negative = inhibition in assay [5] was -10.3%. In addition, the Potency entry in [8], in [16], in assay [9] and in [17] was “inactive” each time. The result in assay [13] was inactive.
